Compound activity deposited in PubChem BioAssay by several laboratories.
Shown are actives, neighbours in structure and some others; about 7.1% of the full set was active somewhere.
Cav3 T inh: inhibitors of human Cav3.2 T-type calcium channel | B-score at 10 µM | 100,000 compounds, 4% hits | AID 449739 | Cav3.2-expressing cells, Fluo-4 calcium fluorescence FDSS; stronger effect = lower value;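 active means single-dose well whose peak fluorescence ratio is a statistical outlier from its plate by either plate-standardised score or position-corrected B-score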
M1 ag: agonists of M1 muscarinic receptor | CHO-M1 cells, Fluo-4 calcium fluorescence, agonist mode; stronger effect = higher value | B-score at 10 µM | 64,000 compounds, 3% hits;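 active means fluorescence rise, raw or as B-score row- and column-corrected plate score, outside the 99.7% band of its plate's samples, either direction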
Pyk2 oligo antag: Pyk2 (human) oligomerization antagonism; Q14289; Q293 cells, Pyk2 FERM NanoBiT luminescence; stronger effect = lower value; z-score (the deposit names both 25 µM and 10 µM); 99,000 compounds, 0.83% hits; AID 1347419;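 active means Z-score of -3 or lower, scaled per plate to the spread of control and sample wells; inactive means z-score above -3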;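 further: negative z-score means lost luminescence so less FERM oligomerization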
M1 antagonist: antagonists of rat M1 muscarinic receptor | 64,000 compounds, 3.4% hits | B-score at 10 µM | CHO-M1 cells, Fluo-4 calcium, ACh EC80 antagonist mode; stronger effect = lower value;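 active means calcium fluorescence response, raw or row-and-column corrected B-score, differing from the plate sample mean either way at a set confidence level, mostly lower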
M1 agonist conf: rat M1 muscarinic agonism, confirmation; 1,700 compounds, 19% hits; fluorescence change (max-min) at 10 µM; shares compounds with M1 ag; CHO-M1 cells, Fluo-4 calcium fluorescence, agonist mode; actives lie on both sides;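 active means fluorescence change differs from the solvent-only DMSO control mean at a set confidence level in both duplicate runs; inconclusive means differs from solvent-only control mean in just one of two runs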;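 further: an EC20 dose of acetylcholine follows compound addition during the same imaging run; raw fluorescence intensity difference in instrument units with no normalization to controls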
M4 ag counter: counter-screen for M1 agonists: activity at rat M4 receptor; shares compounds with M1 ag; 1,700 compounds, 9% hits; CHO M4/Gqi5 cells, Fluo-4 calcium fluorescence, agonist mode; actives lie on both sides; fluorescence change (max-min) at 10 µM; AID 1741;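 active means fluorescence change differing from the plate's solvent-only control wells at 99.7% confidence in both duplicates, whether higher or lower; inconclusive means differs from solvent controls in only one of two duplicates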
Target sequence (P08485 whole entry, looked up): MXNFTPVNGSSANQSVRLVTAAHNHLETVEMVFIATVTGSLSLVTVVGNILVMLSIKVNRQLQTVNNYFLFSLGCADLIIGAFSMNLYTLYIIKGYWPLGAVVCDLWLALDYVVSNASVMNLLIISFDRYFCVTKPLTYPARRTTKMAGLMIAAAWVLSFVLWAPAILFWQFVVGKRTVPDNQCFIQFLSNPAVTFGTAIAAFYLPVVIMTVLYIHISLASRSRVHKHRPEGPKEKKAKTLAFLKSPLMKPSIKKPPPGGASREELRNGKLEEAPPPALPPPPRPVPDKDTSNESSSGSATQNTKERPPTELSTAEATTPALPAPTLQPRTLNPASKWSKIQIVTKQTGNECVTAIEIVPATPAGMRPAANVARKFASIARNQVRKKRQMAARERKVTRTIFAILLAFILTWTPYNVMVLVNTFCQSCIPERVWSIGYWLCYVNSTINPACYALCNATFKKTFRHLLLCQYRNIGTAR
* = called active by the depositor; ? = inconclusive; . = no result given.

SMILES | Cav3 T inh | M1 ag | Pyk2 oligo antag | M1 antagonist | M1 agonist conf | M4 ag counter
CCOC(=O)C(C)Sc1nnc(CNC(=O)c2ccc(OC)cc2)n1C1CCCCC1 (centres undefined) | -1.5 | 3.28* | 0.7 | -0.97 | ? | ?
COc1ccc(CCNC(=O)c2ccc3nc(-c4ccco4)c(-c4ccco4)nc3c2)cc1OC | . | 8.51* | -0.99 | -1.04 | -1.94 | -18.6
COc1ccc(Cc2nc(-c3ccc(-n4cccc4)cc3)no2)cc1 | 0.00058 | -1.11 | . | -1.11 | . | .
COc1ccc(OC)c(S(=O)(=O)N2CCC(C(=O)Nc3ccc(C)c(C)c3)CC2)c1 | -7.17* | 14.9* | -2.54 | -0.966 | -7.97 | ?
Cc1ccc(NC(=O)c2oc3ccc(S(=O)(=O)N4CCOCC4)cc3c2C)cc1C | -0.288 | -0.156 | -0.59 | -0.46 | . | .
CCO/N=C(/C)c1c(O)cc(C(C)(C)C)n(-c2ccccc2)c1=O | . | . | -0.15 | . | . | .
Cc1ccc(Cn2nnc(C(=O)Nc3cccc(C)c3C)c2N)cc1 | 0.602 | 7.51* | -0.11 | 0.0142 | 4.21 | -61.8
O=C(C[n+]1ccc(-c2nnc3n2CCC3)cc1)c1ccc(Cl)c(Cl)c1 | . | . | 2.06 | . | . | .
CCN(CC)C(=O)C(Sc1ccccc1)c1ccccc1 (centres undefined) | -1.8 | . | -0.38 | . | . | .
CCOC(=O)CC(=O)CSc1nc2c(c(C)c1C#N)CCC2 | . | -2.91* | 0.94 | -1.15 | -7.99 | -27
COc1ccc(CCNc2oc(-c3ccccc3OC)nc2C#N)cc1OC | -0.0113 | 3.57* | -0.31 | 0.353 | -21.7 | -73.8*
CSc1cccc(NC(=O)/C=C/c2cccc(Cl)c2)c1 | . | . | -0.26 | . | . | .
O=C(CCC(=O)c1cccs1)Nc1ccc(F)c(F)c1F | 0.487 | . | -0.68 | . | . | .
COCCn1c(=NC(=O)CSCC(=O)NC2CCCCC2)sc2cc(OC)ccc21 | -0.406 | -0.623 | 0.75 | -0.955 | . | .
Cc1nc2nc(-c3cccs3)cn2nc1C | . | 100* | 0.07 | 0.542 | 1066* | 1014*
CC1(C)CC(=O)C=C(Nc2ccccc2NC(=O)c2cnccn2)C1 | 0.00924 | 21.2* | 0.1 | -1.8* | -12.8 | -23.3
O=C(Nc1ccc2c(c1)OCO2)C1CCCN(S(=O)(=O)Cc2ccccc2)C1 (centres undefined) | 0.562 | 3.91* | 0.81 | -2.54* | 5.34 | -23.6
Cc1oc2c(C)c(O)ccc2c(=O)c1-c1ccc2ccccc2n1 | 0.848 | . | 0.79 | . | . | .
CCC/C=C(\CCC)C(NC(=O)CCc1ccccc1)c1ccc(C(F)(F)F)cc1 (centres undefined) | -0.898 | . | . | . | . | .
COc1ccc(CCC(=O)Nc2nc3c(s2)CN(C)CC3)cc1OC | 0.791 | -0.205 | 0.72 | -0.214 | . | .
CC(=O)Nc1ccc(NC2=CC(=O)CC(C)(C)C2)cc1 | 0.0223 | 11* | -0.74 | 0.224 | ? | -82.3
Cc1ccc2ccc(C(Nc3ccccn3)c3ccccc3)c(O)c2n1 (centres undefined) | -2.55 | . | . | . | . | .
C=CCn1cnc2c(c1=O)c1nc3ccccc3nc1n2/N=C/c1cc(OC)c(OC)c(OC)c1 | -2.98 | 11.1* | -2.1 | -2.16* | -32.7* | -87.2
Cc1sc2nc3ccc(N4CCCC4)nn3c(=O)c2c1C | . | 6.63* | . | -0.564 | -8.32 | -46.4
CC(CCc1ccccc1)NC(=O)CN1CCOc2ccccc21 (centres undefined) | -2.94 | 0.527 | . | 0.441 | . | .
SMILES | Cav3 T inh | M1 ag | Pyk2 oligo antag | M1 antagonist | M1 agonist conf | M4 ag counter
CCn1c(SCC(=O)N2CCN(c3ccccc3F)CC2)nnc1-c1ccoc1C | 0.745 | -0.00877 | 0.38 | 1.11 | . | .
COC(=O)c1[nH]c2ccc(C)cc2c1NC(=O)CN1CCCC(C)(C)C1 | -2.74 | -0.133 | -1.11 | -1.98 | . | .
O=C(Nc1ncnc2c1ncn2C1OC(COC(=O)c2ccccc2)C(F)C1O)c1ccccc1 (centres undefined) | 0.154 | 2.57* | -0.18 | -1.15 | -10.5 | -12.4
C=CCNC(=O)N1C2=NC(C(=O)OC)=C(C(=O)OC)[C@@H]3N(Cc4ccccc4)c4ccccc4[C@]23C[C@H]1C(=O)OC | -1.6 | . | . | . | . | .
Cn1c(SCC(=O)N2c3ccccc3Sc3ccc(Cl)cc32)nnc1-c1ccco1 | -3.82 | -0.465 | -1.97 | -0.426 | . | .
CCc1c(C)nc(Nc2nc(C)c3ccc(OC)cc3n2)[nH]c1=O | 1.08 | . | -0.46 | . | . | .
Cn1nc(CC(=O)Nc2ccc3c(c2)CCC3)c2ccccc2c1=O | 0.363 | 11.1* | 0.17 | -1.99 | 32.6 | 19.5
COc1ccc(S(=O)(=O)N2Cc3ccccc3CC2C(=O)Nc2ccc(O)cc2)cc1OC (centres undefined) | 0.367 | 4.02* | . | -0.666 | -4.02 | -23.7
